# M1 PAM – positive allosteric modulators of human M1 muscarinic receptor; CHO-K1 hM1, Fluo-8 calcium fluorescence, ACh EC20; 0% = ACh EC20, 100% = maximal ACh; activation, % at 3 µM; 0.088% of 360,000 active; AID 588819; in the data active means activation above about 19%, passing the limit was not always enough
# Target sequence (P11229 whole entry, looked up): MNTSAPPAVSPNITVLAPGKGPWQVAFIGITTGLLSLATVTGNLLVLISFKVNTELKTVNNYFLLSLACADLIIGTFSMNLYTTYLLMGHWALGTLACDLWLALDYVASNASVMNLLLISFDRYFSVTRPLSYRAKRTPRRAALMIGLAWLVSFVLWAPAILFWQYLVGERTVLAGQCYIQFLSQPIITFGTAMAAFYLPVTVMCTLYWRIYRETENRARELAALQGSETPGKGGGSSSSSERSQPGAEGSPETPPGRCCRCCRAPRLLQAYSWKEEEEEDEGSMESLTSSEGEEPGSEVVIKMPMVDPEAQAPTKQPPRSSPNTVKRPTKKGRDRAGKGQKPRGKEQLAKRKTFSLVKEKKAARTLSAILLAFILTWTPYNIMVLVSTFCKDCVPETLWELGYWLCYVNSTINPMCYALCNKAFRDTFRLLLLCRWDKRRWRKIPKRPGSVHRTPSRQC
# M1 ag parental – M1 agonist counterscreen hit in parental CHO-K1 cells; Fluo-8 calcium fluorescence; scaled to maximal ATP response, vehicle zero; activation, % at 3 µM; 0.48% of 360,000 active; in the data active means activation above about 15%;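 further: untransfected CHO-K1 host cells lacking M1 receptor as counterscreen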
# CHO-K1 Ca PAM – counter-screen for M1 PAMs: effect in parental CHO-K1 cells; ATP EC20, Fluo-8 calcium fluorescence; 0% at ATP EC20, 100% at ATP max; AID 602247; activation, % at 3 µM; 0.02% of 360,000 active;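 active means activation above the run cutoff, the mean activation of all test compounds plus 3 SD, cut at about 40% in these data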;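 further: peak over basal fluorescence ratio in a 140 s read after ATP addition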
# CHO-K1 Ca antag – M1 antagonist counterscreen hit in parental CHO-K1 cells | inhibition, % at 3 µM | 0.6% of 360,000 active | ATP-induced calcium, Fluo-8 fluorescence;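 active means inhibition above a per-plate cutoff, the plate's mean sample inhibition plus 3 SD, cut at about 24% in these data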;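 further: 0% = DMSO plus EC80 ATP and 100% = DMSO alone without ATP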
# M1 ag – agonists of human M1 muscarinic receptor; CHO-K1 hM1, Fluo-8 calcium fluorescence, agonist mode; 0% DMSO, 100% acetylcholine EC100; P11229; 0.33% of 360,000 active; activation, % at 3 µM; AID 588814;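 active means activation above the run's mean compound activation plus 3 SD, cut at about 16% in these data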;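 further: peak over basal fluorescence ratio within a 140 s kinetic read after compound addition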
# CHRM1 antagonist – antagonists of human M1 muscarinic receptor | inhibition, % at 3 µM | 1.3% of 360,000 active | CHO-K1 hM1, Fluo-8 calcium fluorescence, ACh EC80 antagonist | P11229;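 active means percent inhibition above its own plate's cutoff, namely the mean of that plate's compound wells plus 3 SD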;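 further: peak over basal fluorescence ratio during 140 s after agonist addition; 0% = ACh EC80 plus DMSO and 100% = DMSO alone without agonist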
# Active calls of the source: *; . = no result shown; ! = a repeat was not active. Compounds with a hit are over-represented: about 2.4% of the library has one in this group of screens.
SMILES,M1 PAM,M1 ag parental,CHO-K1 Ca PAM,CHO-K1 Ca antag,M1 ag,CHRM1 antagonist
Cc1nc(C)c(C(=O)OCC(=O)NCc2ccccc2Cl)s1,1,0,-7,-11,-1,-8
CCC(C)Sc1cc(-c2nc3ccc(C)cn3c2NCc2ccccc2)ccc1OC (stereo not drawn),-29,3,-17,25*!,-6,63*
O=C(O)c1ccc(N(c2ccccc2)c2ccccc2)cc1,6,1,23,-7,-5,-13
O=C(c1ccc2c(c1)OCO2)C1CCCN(Cc2ccccc2OC(F)F)C1 (stereo not drawn),-23,0,21,-2,-7,75*
CC(C)Oc1ccc(OCCCN2CCCCCC2)cc1,-20,0,7,-2,-7,36*
C=CCN(c1ccccc1OC)S(=O)(=O)c1cccc(C(=O)OCC(=O)c2c(N)n(C)c(=O)n(C)c2=O)c1,-21,8,-19,2,-3,31*
Cc1cccc(N2CCN(C(=O)c3ccc(NS(=O)(=O)c4c(C)noc4C)cc3)CC2)c1C,1,0,7,2,-3,-2
Cn1nc(CC(=O)NCc2ccc(C(F)(F)F)cc2)c2ccccc2c1=O,-3,8,1,4,5,10
CCCCOc1ccc(C(=O)N2CCCC2)cc1,1,0,14,15,-5,1
NC(=O)C(CCCCN1CCCCC1)(c1ccccc1)c1ccccc1,-30,0,8,-10,-8,83*
COc1ccc(C2c3cc(OC)c(OC)cc3CCN2C(=O)c2ccccc2)cc1OC (stereo not drawn),3,0,4,0,0,-1
CCOC(=O)c1ccc(CNC(=O)CCC(=O)O)cc1,9,0,7,-7,-2,-14
CC1Cc2cc(-c3csc(NC(=O)Cc4cccs4)n3)ccc2N1S(C)(=O)=O (stereo not drawn),-12,11,9,9,1,26*
CC1CC(C)CN(C(=O)COC(=O)c2ccc(N3CCCC3=O)cc2)C1 (stereo not drawn),10,1,10,-7,-3,-13
CCCCNc1nc(NCc2ccccc2)nc2ccccc12,.,49*,-17,54*,.,.
Cc1cc(NC2CCCCC2)nc(NCc2ccccc2)n1,-20,15*,8,22,-4,35*
CCCN(CC1CCCO1)C(=O)CCc1nnc(CCc2ccc(OC)cc2)o1 (stereo not drawn),6,1,19,-10,-1,-2
Cc1ccc(NS(=O)(=O)c2ccc(-n3cccn3)cc2)c(C)c1,-3,9,12,-12,4,4
COc1cccc(NC(=O)C2CCC(CNC(=O)[C@@H]3Cc4ccccc4CN3)CC2)c1 (stereo partly drawn),9,0,-5,3,-5,-15
S=c1[nH]c2cc(Br)cnc2[nH]1,0,1,-12,26*,-3,4
COC(=O)CN1CCN(C(c2ccccc2)c2ccccc2)CC1,-11,0,5,1,-1,14
CC1CCC(C(C)C)C(OC(=O)CSc2nnc(N)s2)C1 (stereo not drawn),2,0,10,-3,-3,-9
N=c1c2ccccc2nc2n1CCCCC2,-18,0,-10,34*,-9,3
COc1ccc(C(=O)NCCc2nnc(SCC(=O)Nc3ccccc3)n2C)cc1,8,0,-8,25*,10,-31
CCOC(=O)c1ccc(NC(=S)NCCc2ccc(F)cc2)cc1,-23,23*,-5,28*,1,21
CC(=O)c1cc2cccc(OC3(C)CCN(Cc4ccc(-c5ccccn5)cc4)C3)c2o1 (stereo not drawn),-26,5,13,-3,-8,35*
FC(F)(F)c1cc(CCN2CCNC[C@@H]2c2ccccc2)cc(C(F)(F)F)c1,-3,1,-11,-4,-4,9
Cc1csc(=O)n1CCC(=O)OCC(=O)N(C)c1c(N)n(Cc2ccccc2)c(=O)[nH]c1=O,4,0,5,-10,-4,-10
CCOC(=O)C1=C(COC(=O)CSc2ccc(C)cc2C)NC(=O)NC1C (stereo not drawn),5,1,1,-9,-3,-2

# Source: PubChem BioAssay (The Scripps Research Institute Molecular Screening Center)
